Screening data from PubChem BioAssay.
Many of the other results were omitted from the sample, so hits are more common in it than they were.
Shiga inhibitor: inhibitors of Shiga toxin in Vero cells | Vero cells, Shiga toxin protein synthesis inhibition reporter | inhibition, % at 38.7 µM | 290,000 compounds, 9.2% hits | AID 2315; in the data active = inhibition mostly above about 28%, no sharp cut-off; inactive = mostly below about 43%; note: 0% is about no effect
VACV mCherry inh: inhibitors of vaccinia virus infection (mCherry reporter signal) | Potency, µM (doses to about 36.5 µM), inactives show at the highest dose activity change, negative = inhibition, most hits filed as inhibitors | 310,000 compounds, 0.63% hits | AID 720579 | Vaccinia virus mCherry reporter infection, fluorescence; calls by dose curve; tested in A549 cells; note: potency is the fitted concentration of half-maximal effect; % is set by controls: 0 for no effect and ±100 for the full control effect; nearly all actives have a fitted effect of over 35% in size
Marburg entry inh: Marburg virus entry inhibition; Marburg virus pseudotyped entry inhibition, cell reporter; AID 540276; Potency, µM (titrated, usually from 37.8 µM), inactives show at the highest dose activity change, negative = inhibition, hits mostly inhibitors; 300,000 compounds, 1.8% hits; calls by dose curve; tested in HEK293 cells; note: potency is the fitted concentration of half-maximal effect; % is set by controls: 0 for no effect and ±100 for the full control effect
CHX counter: counter-screen hit for Shiga toxin inhibitors, cycloheximide; cell reporter, cycloheximide protein synthesis inhibition counterscreen; max response, %; 300,000 compounds, 12% hits; in the data active = max response mostly above about 13%, no sharp cut-off; inactive = mostly below about 14%; note: read at 38.3 µM for the half of the compounds with a filed dose; 0% is about no effect
LASV entry inh: inhibitors of Lassa virus binding or cell entry; Lassa virus pseudotype entry inhibition, cell reporter; 300,000 compounds, 1.2% hits; Potency, µM (top dose mostly 37.9 µM), inactives show top-dose activity change, negative = inhibition, actives largely listed as inhibitors; calls by dose curve; tested in HEK293 cells; note: potency is the fitted concentration of half-maximal effect; % is set by controls: 0 for no effect and ±100 for the full control effect; nearly all actives have a fitted effect of over 50% in size
Vaccinia Venus: vaccinia inhibition (Venus reporter) | Vaccinia virus Venus reporter expression, fluorescence | 330,000 compounds, 0.46% hits | Potency, µM (top dose mostly 36.5 µM), for inactives: top-dose activity change, negative = inhibition, actives largely listed as inhibitors; calls by dose curve; tested in A549 cells; note: potency is the fitted concentration of half-maximal effect; % is set by controls: 0 for no effect and ±100 for the full control effect; nearly all actives have a fitted effect of over 30% in size
* = called active by the depositor; i = inactive; ? = inconclusive; . = no result shown; [ ] = remark or other dose.

SMILES	Shiga inhibitor	VACV mCherry inh	Marburg entry inh	CHX counter	LASV entry inh	Vaccinia Venus
COc1cccc(/C=N/NC(=O)c2ccccc2NC(=O)c2ccco2)c1OC	38	.	.	12	.	.
Cc1cc(C)cc(Nc2nc3ccccc3c(=O)[nH]2)c1	3	-10%	?	24	4%	-20%
CC(=O)CSc1ccc(-c2nc3ccccc3[nH]2)cn1	.	-15%	6.3µM*	16*	?	-18%
CN(C)c1ccc(/C=C/c2ccnc3ccc(N)cc23)cc1	.	?	.	.	.	29%
COc1ccc(CNC(=O)c2ccc(NC(=O)C3CCCO3)cc2)cc1 (stereo unspecified)	26*	-18%	8%	9	12%	-14%
Oc1ccc(-c2csc(-c3ccccc3)n2)cc1O	71*	?	-19%	33*	-37%	?
COc1ccc(-c2cn3ccccc3n2)cc1[N+](=O)[O-]	96*	i	?	67*	?	-18%
Cc1ccc(NC(=O)CCN2C(=O)C3C4CCC(C4)C3C2=O)cc1Cl (stereo unspecified)	21	i	13%	25*	2%	-12%
Cc1ccc2[nH]c(O)c(N=Nc3ccc(S(N)(=O)=O)cc3)c2c1	.	.	.	.	4µM*	.
Cc1ccc(NC(=O)CN2C(=O)N/C(=C/c3cc(C)n(-c4ccc(C(=O)O)cc4)c3C)C2=O)cc1	84*	3%	?	33	0%	7%
Cc1ccc(NC(=O)CC(=O)Nc2ccc(C)c(C)c2)cc1C	-8	-12%	-4%[46.1 µM]	-6	6%	-4%
O=C(Nc1cccc(Br)c1)c1ccn[nH]1	35*	.	8%	45*	0%	.
COc1ccccc1CNC(=O)C(=O)NCC(c1cccs1)S(=O)(=O)c1ccccc1 (stereo unspecified)	.	-15%	.	.	2%[46.1 µM]	-13%
COc1cc(C2c3cc4c(cc3OC(NNC(N)=S)C2C)OCO4)cc(OC)c1OC (stereo unspecified)	.	2.8µM*	?	.	?	?
CC(=O)Nc1c(-c2ccc3ccccc3c2)nc2ccccn12	104*	.	.	21*	.	.
Cc1cc(NCc2ccccn2)n2nc(C)c(-c3ccc(Cl)cc3)c2n1	-13	?	10µM*	5	?	?
COc1cccc2nc3c(C(=O)NCCN(C)C)cccc3cc12	.	3.5µM*	7.1µM*	.	?	4.5µM*
COc1ccc(CCNCC2CCCO2)cc1 (stereo unspecified)	24*	.	.	18*	.	.
O=C(Nc1ccc(Oc2ccc(Cl)cc2)cc1)c1ncn[nH]1	-8	8%	?	-2	12%	19%
COc1ccc(-c2cc(N3C(=O)Nc4ccccc4N3O)n[nH]2)cc1OC	19	-13%	-1%	13*	?	2%
CC(=O)OC[C@H]1O[C@H](CC=NOC[C@@H](O)COCc2ccco2)C=C[C@H]1OC(C)=O	.	.	1%[14.2 µM]	.	.	.
O=C(Nc1ccc(Cl)cc1)c1ccc(-c2ccccn2)s1	72*	-7%[7.34 µM]	?	42*	12%	-22%[7.34 µM]
COc1ccc(N2CCN(C(=O)c3cn(C4CCCC4)c(=O)c4c3c3ccccc3n4C)CC2)cc1	-24	-17%	8.9µM*	-6	?	-21%
Cc1cc(C)n(-c2nc(NC(C)C)nc(NC(C)(C)C)n2)n1	.	-11%	.	.	.	-18%
Cc1ccc(C2C=C(c3ccc(Cl)cc3)Nc3nc(NC(=O)c4ccco4)nn32)cc1 (stereo unspecified)	.	-17%	?	.	-18%[46.1 µM]	-5%
SMILES	Shiga inhibitor	VACV mCherry inh	Marburg entry inh	CHX counter	LASV entry inh	Vaccinia Venus
CSCCC(NS(=O)(=O)c1ccc(C)cc1)C(=O)N1CCN(C(c2ccccc2)c2ccccc2)CC1 (stereo unspecified)	.	?	?	.	3.5µM*	-28%
CCOc1ccc(NC2=C(OC)C(=O)c3ccccc3C2=O)cc1	61*	0%	-16%	20*	-24%	3%
CC(=O)N(c1nnc(-c2ccc(C)cc2)s1)C1CCCC1	26*	-15%	?	28*	-22%[46.1 µM]	-7%
CC(C)CN1C(=O)c2ccc(C(=O)Nc3ccc(OCC(=O)O)cc3)cc2C1=O	-14	-22%	2%[46.1 µM]	-2	15%[46.1 µM]	4%
O=C(Nc1nnc(-c2ccncc2)o1)c1ccc(Br)s1	36	-2%	8.9µM*	35	?	-21%
Cc1cc(OCc2cc(C(=O)N3CCN(CC4CC4)CC3)no2)cc(C)c1Cl	25	.	.	14	.	.
COc1ccc(Nc2ncnc3c2oc2ccccc23)cc1	124*	.	?	56*	?	-11%
Cc1cc(=O)oc2cc(OCC3CC(c4ccc(Br)cc4)=NO3)ccc12 (stereo unspecified)	7	.	?	2	-4%	.
CC(C)NC(=O)c1ccc(COCC(F)(F)F)cc1	29	-11%	3%	8	3%	-10%
C=CCSc1nnc2c(n1)OC(c1cccnc1)N(C(C)=O)c1ccccc1-2 (stereo unspecified)	-31	-4%	16%[46.1 µM]	2	3%	-9%
COc1cc(CN2CCC(C(=O)NC(c3ccc(F)cc3)c3ccc4ccccc4n3)CC2)cc(OC)c1 (stereo unspecified)	.	?	.	.	.	14µM*
CCOc1cc(/C=C/C(=O)c2ccc3c(c2)OCCO3)ccc1OCC(=O)N(C)C	-9	10µM*	?	-5	.	10µM*
Cc1cccc(C(=O)N2CCC(=O)N([C@H](COCc3ccc(Cl)cc3)Cc3ccccc3)CC2)c1	-9	10%	.	1	.	-17%
O=C(C1CCCCC1)N1CCOc2ccc(CN3CCN(Cc4ccccn4)CC3)cc2C1	.	-9%	.	.	.	6%
Cc1ccccc1NC(=O)N1c2ccccc2CC1C (stereo unspecified)	56	.	5%	9	-5%	.
O=C(NC1CCCCCCC1)c1ccccc1O	75*	-21%	?	31*	8%	-18%
Cc1cccc(C)c1NC(=O)C1C2C=CC(C2)C1C(=O)O (stereo unspecified)	-6	-19%	-20%	-1	8%	1%
Cc1nc2ccccc2c2oc(C(=O)N3CCc4ccccc43)cc12	-4	.	.	1	.	.
Cc1cc(C)nc(SCc2nnc(SCC(=O)Nc3nc(-c4ccccc4)cs3)n2C)n1	-3	-5%	-18%	-3	2%	4%
COc1ccc(-c2nnn(Cc3ccccc3)n2)cc1	86*	-13%	7%	44*	?	-15%
O=C1Cc2c(-c3ccccc3)cc(-c3cccc(Cl)c3)nc2-c2ccccc2N1	.	-6%	-21%	.	-2%	-11%
Cc1ccc(CN2C(=O)c3ccccc3NC23CCN(Cc2ccccc2)CC3)cc1	35	-12%	?	-2	?	-8%
CCOC(=O)CC(=O)CSc1ncnc2c1oc1ccccc12	35	.	?	18	2%	-16%
COc1ccc(/C=C2/SC(=S)N(CCCC(=O)Nc3cccc(O)c3)C2=O)cc1	45*	?	7.9µM*	35*	?	10%
Cc1ccc2oc3nc(C)c(C(=O)O)cc3c(=O)c2c1	35	-10%	18%	41*	?	-5%
O=C(N/N=C/c1c[nH]c2ccccc12)c1cc(Cl)ccc1O	44*	.	.	45*	.	.
CC(C)(CO)Nc1nc(Nc2ccccc2)nc(Nc2ccccc2)n1	-5	.	-17%	-1	0%	-26%
